In the library only some 2.5% were active in any assay of this set; here they are far more common.
rCAG RNA binder – binds r(CAG) RNA repeats. inhibition, % at 3 µM. r(CAG) RNA repeat, TO-PRO-1 dye displacement fluorescence. hit rate 1.3% among 370,000;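 active means inhibition above the plate cutoff, the mean of all test compounds on that plate plus 3 SD, cut at about 35% in these data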;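 further: higher means more dye released from RNA so lower well fluorescence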
Exocytosis inh – lytic granule exocytosis inhibition. TALL-104 LAMP-1 surface exposure, flow cytometry; cells stimulated with thapsigargin and PMA. inhibition, % at 10 µM. hit rate 0.66% among 360,000;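 active means inhibition above about 55%, limit read from the data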
ABCB6 inh 2 – inhibitors of human ABC transporter ABCB6; K562-ABCB6 porphyrin accumulation, flow cytometry, 1 h; hits give low values; fluorescence ratio to DMSO, % at 10 µM; hit rate 0.19% among 360,000; AID 602162;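 active means fluorescence ratio to DMSO below 75%, the collection mean minus 3 SD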;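 further: signal is porphyrin accumulated inside mitochondria; lower ratio means ABCB6 inhibition with less porphyrin fluorescence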
PG9 binder – small molecules binding HIV-1 gp120 antibody PG9 | AID 624416 | inhibition, % at 6.7 µM | hit rate 0.43% among 360,000 | TR-FRET gp120-PG9 antibody binding; in the data active means inhibition above about 8.5%
PG9 binder conf – confirmation of small molecules binding HIV-1 gp120 antibody PG9; shares compounds with PG9 binder; TR-FRET PG9 antibody binding, biochemical; inhibition, % at 6.7 µM; hit rate 90% among 1,500; in the data active means inhibition above about 9%
PGV04 Ab binding – counter-screen for PG9 binders: binding control antibody PGV04. inhibition, % at 6.7 µM. TR-FRET PGV04 antibody-gp120 binding, biochemical. AID 651604. shares compounds with PG9 binder. hit rate 95% among 1,500; in the data active means inhibition above about 9.5%
PG9 binder DR – small molecules binding HIV-1 gp120 antibody PG9. 95 tested, under 10 active. shares compounds with PG9 binder. IC50, µM. TR-FRET PG9 antibody-gp120 binding inhibition; in the data active means IC50 below about 10 µM
PGV04 binding DR – PGV04 binding, dose response counter-screen | IC50, µM | shares compounds with PG9 binder | TR-FRET binding to control antibody PGV04 | hit rate 20% among 95
PG126 DR counter – PG126 binding, dose response counter-screen; shares compounds with PG9 binder; TR-FRET binding to antibody PG126, counterscreen; IC50, µM; hit rate 20% among 95; AID 651939
Numbers stand for hits. Unless noted, no stated cut-off is given here; in the data, active means IC50 below about 9 µM; inactive means the rest.

How did CC(C)c1ccc(-c2c(C#N)c(N)nc(SCC(=O)N3CCCCC3)c2C#N)cc1 do in these assays?
rCAG RNA binder: inactive; Exocytosis inh: inactive; ABCB6 inh 2: inactive; PG9 binder: 42; PG9 binder conf: 69; PGV04 Ab binding: 66; PG9 binder DR: 6; PGV04 binding DR: 3.4; PG126 DR counter: 4

Results for N#Cc1c(N)nc(SCC(=O)NC2CCCCC2)c(C#N)c1-c1ccc(Cl)cc1 ?
rCAG RNA binder: inactive; Exocytosis inh: inactive; ABCB6 inh 2: inactive; PG9 binder: 18; PG9 binder conf: 26; PGV04 Ab binding: 29

What do the screens show for `Cc1ccc(NC(=O)CSc2nc3ncc(Br)cc3[nH]2)cc1C`?
rCAG RNA binder: inactive; Exocytosis inh: inactive; ABCB6 inh 2: inactive; PG9 binder: 45.3; PG9 binder conf: 65.9; PGV04 Ab binding: 79.4

Results for Cc1cc(NC(=O)c2cc(-c3ccccn3)nc3c(Cl)cccc23)no1 ?
rCAG RNA binder: inactive; Exocytosis inh: inactive; ABCB6 inh 2: inactive; PG9 binder: 33; PG9 binder conf: 42; PGV04 Ab binding: 62

How did O=C(NCC(c1ccc(F)cc1)N1CCOCC1)c1ccc(OCc2ccccc2)cc1 (configuration not stated) do in these assays?
rCAG RNA binder: inactive; Exocytosis inh: inactive; ABCB6 inh 2: inactive; PG9 binder: 17; PG9 binder conf: 17; PGV04 Ab binding: 22

Results for COc1ccc(OC)c(NC(=O)Nc2nc(C(N)CCc3ccccc3)cs2)c1 (configuration not stated) ?
rCAG RNA binder: inactive; Exocytosis inh: inactive; ABCB6 inh 2: inactive; PG9 binder: inactive

What do the screens show for `CC(C)n1nc(C(=O)OCC(=O)NCCc2ccc(S(N)(=O)=O)cc2)c2ccccc2c1=O`?
rCAG RNA binder: inactive; Exocytosis inh: inactive; ABCB6 inh 2: inactive; PG9 binder: inactive

How did Cc1ccc(/C=N/Nc2ccc(C(=O)O)cc2)o1 do in these assays?
rCAG RNA binder: inactive; Exocytosis inh: inactive; ABCB6 inh 2: inactive; PG9 binder: inactive

What do the screens show for `O=C1C(=O)N(Cc2ccncc2)C(c2ccccc2F)/C1=C(\O)c1ccc2c(c1)OCCO2` (configuration not stated)?
rCAG RNA binder: inactive; Exocytosis inh: inactive; ABCB6 inh 2: inactive; PG9 binder: 16; PG9 binder conf: 32; PGV04 Ab binding: 31; PG9 binder DR: inactive; PGV04 binding DR: 5.3; PG126 DR counter: 7.8

What do the screens show for `O=C(COC(=O)c1ccc2c(c1)OCO2)NCc1ccc(Cl)cc1`?
rCAG RNA binder: inactive; Exocytosis inh: inactive; ABCB6 inh 2: inactive; PG9 binder: 12; PG9 binder conf: inactive; PGV04 Ab binding: 19

How did O=C(N/N=C/c1ccccn1)c1cccc(S(=O)(=O)Nc2ccccc2Cl)c1 do in these assays?
rCAG RNA binder: inactive; Exocytosis inh: inactive; ABCB6 inh 2: inactive; PG9 binder: inactive

Results for S=c1nc(COc2ccccc2)[nH]c2ccccc12 ?
rCAG RNA binder: inactive; Exocytosis inh: inactive; ABCB6 inh 2: inactive; PG9 binder: 13; PG9 binder conf: 9.2; PGV04 Ab binding: 9.4

How did COc1ccc2c(C)cc(SCC(=O)Nc3ncc(Cl)cc3Cl)nc2c1 do in these assays?
rCAG RNA binder: inactive; Exocytosis inh: inactive; ABCB6 inh 2: inactive; PG9 binder: 14; PG9 binder conf: 37; PGV04 Ab binding: 53

Results for COC(=O)c1ccc(C)c(-n2c(C)cc(C=O)c2C)c1 ?
rCAG RNA binder: inactive; Exocytosis inh: inactive; ABCB6 inh 2: inactive; PG9 binder: inactive

How did CCc1nc(Nc2ccccc2F)c2oc3ccccc3c2n1 do in these assays?
rCAG RNA binder: inactive; Exocytosis inh: inactive; ABCB6 inh 2: inactive; PG9 binder: inactive

Results for CC(C)OC(=O)CSc1nc2cc3c(cc2cc1C#N)OCO3 ?
rCAG RNA binder: inactive; Exocytosis inh: inactive; ABCB6 inh 2: inactive; PG9 binder: inactive

How did Cc1ccc(-c2nn(-c3ccccc3)cc2C(=O)OCC(=O)Nc2ncc(Cl)cc2Cl)cc1 do in these assays?
rCAG RNA binder: inactive; Exocytosis inh: inactive; ABCB6 inh 2: inactive; PG9 binder: 20; PG9 binder conf: 12; PGV04 Ab binding: 27

How did CN(C)CCNc1ncnc2oc(-c3ccccc3)c(-c3ccccc3)c12 do in these assays?
rCAG RNA binder: inactive; Exocytosis inh: inactive; ABCB6 inh 2: inactive; PG9 binder: inactive

What do the screens show for `CC(C)c1ccc(/C=N/Nc2ccc(C(=O)O)cc2)cc1`?
rCAG RNA binder: inactive; Exocytosis inh: inactive; ABCB6 inh 2: inactive; PG9 binder: inactive

Results for O=C(CNC(=O)c1ccc(Br)cc1)c1ccc(Br)cc1 ?
rCAG RNA binder: inactive; Exocytosis inh: inactive; ABCB6 inh 2: inactive; PG9 binder: 11; PG9 binder conf: 18; PGV04 Ab binding: 26

How did COc1cccc(C2C(C(=O)c3ccc(C)o3)=C(O)C(=O)N2CCN2CCOCC2)c1 (configuration not stated) do in these assays?
rCAG RNA binder: inactive; Exocytosis inh: inactive; ABCB6 inh 2: inactive; PG9 binder: 9.0; PG9 binder conf: 21; PGV04 Ab binding: 25

What do the screens show for `Cc1ccc(Cl)cc1NC(=S)N(CCN(C)C)C(C)c1ccccn1` (configuration not stated)?
rCAG RNA binder: inactive; Exocytosis inh: inactive; ABCB6 inh 2: inactive; PG9 binder: inactive

What do the screens show for `CCSc1nnc(NC(=O)c2cc3c(s2)CCCC3)s1`?
rCAG RNA binder: inactive; Exocytosis inh: inactive; ABCB6 inh 2: inactive; PG9 binder: 12; PG9 binder conf: 23; PGV04 Ab binding: 18; PG9 binder DR: inactive; PGV04 binding DR: inactive; PG126 DR counter: inactive

What do the screens show for `CCCOc1cccc(C2/C(=C(\O)c3ccc4c(c3)OCCO4)C(=O)C(=O)N2CCCn2ccnc2)c1` (configuration not stated)?
rCAG RNA binder: inactive; Exocytosis inh: inactive; ABCB6 inh 2: inactive; PG9 binder: inactive

Results for CCn1c(C)cc(/C=C2/SC(=S)NC2=O)c1C ?
rCAG RNA binder: inactive; Exocytosis inh: inactive; ABCB6 inh 2: inactive; PG9 binder: inactive

Results for Cc1cc(Br)c2nc3c(c(C(=O)O)c2c1)CCCCC3 ?
rCAG RNA binder: inactive; Exocytosis inh: inactive; ABCB6 inh 2: inactive; PG9 binder: 75; PG9 binder conf: 74; PGV04 Ab binding: 88

Results for COCc1cc(N2CCNC[C@H]2C)ccc1N1C[C@@H](C)O[C@@H](C)C1 ?
rCAG RNA binder: inactive; PG9 binder: inactive

What do the screens show for `O=C1NC(=O)C2(CCc3ccccc32)N1` (configuration not stated)?
rCAG RNA binder: inactive; Exocytosis inh: inactive; ABCB6 inh 2: inactive; PG9 binder: inactive

What do the screens show for `Cc1nc(SCC(=O)Nc2nccs2)c(C#N)c(C)c1C`?
rCAG RNA binder: inactive; Exocytosis inh: inactive; ABCB6 inh 2: inactive; PG9 binder: 33; PG9 binder conf: 44; PGV04 Ab binding: 66

What do the screens show for `Cc1sc2nc(SCC(=O)NCc3ccco3)[nH]c(=O)c2c1C`?
rCAG RNA binder: inactive; Exocytosis inh: inactive; ABCB6 inh 2: inactive; PG9 binder: 28; PG9 binder conf: 29; PGV04 Ab binding: 42
